Drawing on PubChem BioAssay (NCATS), this text covers Potency for 40 compounds.

Inconclusive results are not listed. A number with no mark means an inactive call. Calls come from the whole dose curve. Some results are limits rather than exact numbers.
Potency is the fitted concentration of half-maximal effect.

This assay in a line: Cell Viability - HepG2 (AID 433).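 Note: potency for ATP loss meaning cytotoxicity.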 Conditions: qHTS. An excerpt:
NIH Chemical Genomics Center [NCGC]
NIH Molecular Libraries Screening Centers Network [MLSCN]
National Institutes of Environmental Health Sciences [NIEHS]
National Toxicology Program [NTP]
We have developed a 1536-well cell-based assay for quantitative high throughput screening (qHTS) against a number of cell lines to determine in vitro cytotoxicity of small molecules. This particular assay uses the HepG2 cell line which is derived from hepatocellular carcinoma.
NCGC Assay Protocol Summary:
The CellTiter-Glo luminescent cell viability assay (Promega) is a homogeneous method to measure the number of viable cells in culture. The end point readout of this assay is based on quantitation of intracellular ATP, an indicator of metabolic activity, using the luciferase reaction. Luciferase catalyzes the oxidation of beetle Luciferin to oxyluciferin and light in the presence of ATP. The luminescent signal is proportional to amount of ATP present.
Using the CellTiter-Glo luminescent cell viability assay, the amount of cellular ATP was measured in the HepG2 cell line with complete culture medium following compound treatment for 40 hours. The assay was performed in opaque white Kalypsys 1536-well plates. In the screen, tamoxifen and doxorubicin were used as positive controls. Library compounds were measured for their ability to cause acute toxicity in the cell line, as reflected by a decrease in intracellular ATP levels, in a concentration-dependent manner. Data were normalized to the controls for basal activity (DMSO only) and 100% inhibition (100 uM tamoxifen). AC50 values were determined from concentration-response data modeled with the standard Hill equation.
qHTS protocol fo CellTiter Glo HepG2 cellular assay
[Step] [Parameter] [Value] [Description]
1. Reagent; 5 uL; 1500 HepG2 cells/well
2. Time; 5 hr; 37 °C incubation
4. Controls; 23 nL; Tamoxifen 0.34 uM to 100 uM & Doxorubicin 0.02 nM to 100 uM
5. Time; 40 hr; 37 °C incubation
6. Reagent; 5 uL; CellTiter Glo reagent
7. Time; 20 min; Room Temperature
8. Detection; Luminescence; Viewlux plate reader
Keywords: cell viability, cytotoxicity, HepG2 cell line, luminescence, NTPHTS, NTPHTS_NCGC, NIEHS, EPA, DSSTox, MLSMR, MLSCN, NIH Roadmap, qHTS, NCGC
A general note: qHTS replaces the single test concentration by a dilution series.
For `O=C(O)c1cc(Cl)ccc1Cl`, the Potency was above 92 µM.
The result for `Cc1cc(Cl)ccc1O` reads above 92 µM.
The result for `CC(C)Br` reads above 92 µM; that for `C[N+](=O)[O-]`, above 92 µM; that for `Nn1cnnc1`, above 92 µM.
The result for `c1ccc(NNc2ccccc2)cc1` reads above 92 µM.
Turning to `C(CCOCC1CO1)COCC1CO1` (stereo not given), the Potency is above 92 µM.
Take `CSSC`: the Potency was above 92 µM.
On to `Oc1ccc(Cl)c(Cl)c1`, for which the Potency was above 92 µM.
Regarding `O=[N+]([O-])c1ccccc1-c1ccccc1`, the Potency is above 92 µM.
As for `N#CC(Cl)(Cl)Cl`, the Potency was above 92 µM.
In the case of `O=c1ccc(=O)[nH][nH]1`, the Potency was above 92 µM.
The result for `Nc1ccc(-c2ccc(N)c(Cl)c2)cc1Cl` reads above 92 µM.
As to `CCCCCc1cc(O)cc(O)c1`, the Potency was above 92 µM.
The result for `C=COC(C)=O` reads above 92 µM; that for `C/C=C/CC#N`, above 92 µM.
The result for `Nc1ccc2ccccc2c1` reads above 92 µM; that for `Cl/C=C/CCl`, above 92 µM.
Take `O=C(O)C(Br)Br`: the Potency was above 92 µM.
Take `CN(C)c1ccc(N)cc1`: the Potency is above 92 µM.
Take `CC(=O)NNc1ccccc1`: the Potency is above 92 µM.
For `O=C(O)C(Cl)(Cl)Br`, the Potency was above 92 µM.
The result for `O=NN1CCCCC1` reads above 92 µM; that for `COc1cc(-c2ccc(N)c(OC)c2)ccc1N`, above 92 µM; that for `C=CCO`, above 92 µM.
In the case of `Cc1cccc(N)c1C`, the Potency is above 92 µM.
`CCCCCCCCCCCOC(=O)c1ccccc1C(=O)OCCCCCCCCCCC`: the Potency was above 92 µM.
For the compound `FC(Cl)(Cl)Cl`, the Potency was above 92 µM.
For `S=C1NCCN1`, the Potency was above 92 µM.
The result for `O=[N+]([O-])c1c(Cl)c(Cl)c(Cl)c(Cl)c1Cl` reads above 92 µM; that for `Nc1cc(Cl)cc(Cl)c1`, above 92 µM; that for `C=CCc1cc(OC)c2c(c1)OCO2`, above 92 µM.
For `O=Cc1ccc2c(c1)OCO2`, the Potency is above 92 µM.
On to `COC(C)(C)C`, for which the Potency was above 92 µM.
Regarding `O=[N+]([O-])c1cccc(CCl)c1`, the Potency is above 92 µM.
The result for `c1ccc(OCC2CO2)cc1` (stereo not given) reads above 92 µM; that for `COP(=S)(OC)SCn1nnc2ccccc2c1=O`, above 92 µM; that for `CCCCC(=O)Cl`, above 92 µM.
On to `Cc1ccc(N)cc1Cl`, for which the Potency was above 92 µM.
Consider `CCC#N`, for which the Potency was above 92 µM.
